Measured values reported in PubChem BioAssay AID1259415 (National Center for Advancing Translational Sciences (NCATS), 2018).
Among all 410,000 compounds or so, about 18,000 (4.4%) were called active. About 7% were inconclusive and are not listed. Cut-off read from the data, not from the text of the source: active = activity change below about -60%; inconclusive = no clear call, values can overlap the other calls; inactive = above about -39%. The entries come from a sample that favours actives as a whole.

test: qHTS Assay for inhibitors of the human cytomegalovirus (HCMV); conditions: HFF cells, HCMV-luciferase reporter, 72 h; at 57.5 µM; stronger effect = lower value
Procedure, shortened: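 HFF cells seeded 16 h at 37C, treated with compounds, infected with luciferase-reporter HCMV at MOI 1 PFU/cell; luciferase read at 72 h post infection, normalized to buffer-only and Salinomycin controls.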
% is set by controls: 0 for no effect and ±100 for the full control effect.

Row | SMILES | activity change, negative = inhibition
1 | O=C(C[C@H]1CC[C@H]2[C@@H](COC[C@H](O)CN2C(=O)c2ccccn2)O1)N1CCN(c2ccccc2)CC1 | -65.2% (active)
2 | Cc1cc(C)c(/C=C/c2onc(C)c2S(=O)(=O)N2CCC(C(=O)Nc3ccc(Cl)cc3C)CC2)c(C)c1 | -20.3% (inactive)
3 | Cc1ccc(Cl)cc1NC(=O)CCS(=O)(=O)c1ccc(Br)s1 | -33.6% (inactive)
4 | CC(C)c1ccc2oc(-c3cc(NC(=O)c4cccs4)ccc3Cl)nc2c1 | -18.9% (inactive)
5 | Cc1cccc(N=C2SC(C)CN2C(=O)CN2C(=O)NC3(CCCC3)C2=O)c1 (stereo not given) | 0.641% (inactive)
6 | CCc1ccc(N(CC)C(=O)CCn2cnc3onc(-c4ccc(F)cc4)c3c2=O)cc1 | 4.29% (inactive)
7 | Cc1nc(-c2ccccc2C(C)C)nc(NCc2ccc(-c3cccnc3)cc2)c1C | 28% (inactive)
8 | COc1ccc(C2CC(=O)Nc3c2c(=O)nc2c(C)cccn32)cc1OC (stereo not given) | 3.37% (inactive)
9 | COc1cccc(CNCCc2c[nH]c3ccccc23)c1OCc1ccccc1F | -99.3% (active)
10 | C=CCN1C(=O)N(Cc2ccccc2)c2ccccc2S1(=O)=O | 8.55% (inactive)
11 | CCN1N=C(c2ccccc2)CCC1=O | -24.2% (inactive)
12 | O=C(CCl)Nc1ccc(Sc2ccc(NC(=O)CCl)cc2)cc1 | -97.1% (active)
13 | Cc1nnc(C)n1-c1ccc(C(=O)Nc2cccc(Br)c2)cc1 | 33.2% (inactive)
14 | O=C(NCc1cccc(C(F)(F)F)c1)c1cccc(S(=O)(=O)N2CCN(Cc3ccccc3)CC2)c1 | 0.707% (inactive)
15 | CCC(C)NCC(=O)Nc1ccc([N+](=O)[O-])cc1C(=O)Nc1ccccc1F (stereo not given) | 20.4% (inactive)
16 | Cc1c(NC(=O)c2cc(=O)c3ccccc3o2)c(=O)n(-c2ccccc2)n1C | 2.18% (inactive)
17 | CCn1nc(C(=O)Nc2ccc(N3CCOCC3)cc2)c2ccccc2c1=O | -3.67% (inactive)
18 | COc1cccc2cc(-c3nc(Cl)c4c5c(sc4n3)CC(C)CC5)c(=O)oc12 (stereo not given) | 7.76% (inactive)
19 | COc1ccc(/C=C(\C#N)C(=O)OCC(=O)N(C)C2CCS(=O)(=O)C2)cc1 (stereo not given) | -87.3% (active)
20 | C/C(=N\NC(=O)c1ccoc1C)c1ccccc1O | -91.4% (active)
21 | CCc1ccccc1NC(=S)N(CCN1CCCCCC1)Cc1ccco1 | 29.5% (inactive)
22 | O=C(NC1CC(=O)N(c2ccc(F)cc2)C1)c1ccc(S(=O)(=O)N2CCCC2)cc1 (stereo not given) | -23.1% (inactive)
23 | C/C(=N/NC(=O)c1ccn(C)n1)c1ccncc1 | 22.2% (inactive)
24 | CCCN(CCC)CCNC(=O)Cn1cnc2sc(C)c(S(=O)(=O)N3CCC(C)CC3)c2c1=O | 3.59% (inactive)
25 | COc1ccc(CCNc2ncnc3c2nnn3Cc2ccccc2)cc1 | -95.1% (active)
